# According to PubChem BioAssay (NCATS):
# Several values for one entry are separate records, joined by “and”; a condition that tells them apart may be missing. Identical values can stand only once. Inconclusive results are not listed. A call without a number means that no potency is given here. A number with no mark means an inactive call. Activity calls are given as the source filed them. Calls come from the whole dose curve; as a rule, active = well fitted inhibition curve with a large enough effect; inconclusive = small, poorly fitted or top-dose-only effect; inactive = flat fitted curve, though single readings scatter.
# Assays:
# Assay in all cases: Cytotoxic Profiling of Annotated Libraries Using Quantitative High-Throughput Screening (AID 1296008); note: nearly all actives have a fitted effect of over 60% in size
# Settings in all cases: Five cell lines viability, CellTiter-Glo ATP luminescence, 48-72 h; max response: hits give low values
# [1] = test system: CRL-7250
# In short: (§1)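 Cytotoxicity was measured as CellTiter-Glo ATP luminescence, read after 10 min at room temperature. Compound treatment of the cells lasted 48 or 72 hr at 37 degrees Celsius in a qHTS format.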
# [2] = test system: HEK293
# In short: as §1
# [3] = test system: HaCat
# In short: as §1
# Potency is the fitted concentration of half-maximal effect.
smiles,measurement,setting,value
CC(C)c1nc(N(C)S(C)(=O)=O)nc(-c2ccc(F)cc2)c1/C=C/[C@@H](O)C[C@@H](O)CC(=O)O,Potency,[1],16.4 µM (active)
same,outcome,[2],inactive
same,outcome,[3],inactive
CC(=O)NCCCCn1c2c(c3ccccc31)C(=O)NCC2,max response,[1],4.55%
same,outcome,[2],inactive
same,outcome,[3],inactive
O=c1c2ccccc2nc2n1CCC2O (configuration not stated),outcome,[1],inactive
same,outcome,[2],inactive
same,max response,[3],4.07%
Cc1nc2c(-c3cnc(N)nc3)nc(N3CCOCC3)nc2n1C(C)C,Potency,[1],291 nM (active) and 7.4 nM (active)
same,Potency,[2],326 nM (active) and 23.4 nM (active)
same,Potency,[3],2.06 µM (active) and 132 nM (active)
OC[C@H]1O[C@@H](OCCc2ccc(O)cc2)[C@H](O)[C@@H](O)[C@@H]1O,max response,[1],1.66%
same,max response,[2],-4.41%
same,outcome,[3],inactive
CNC(=O)O[C@H]1COc2ccc(N3CCN(C4COC4)CC3)cc2[C@@H]1NC(=O)c1ccc(F)cc1,max response,[1],-2.36%
same,outcome,[2],inactive
same,outcome,[3],inactive
CC1=CC(=O)CC(C)(CO[C@@H]2O[C@H](CO)[C@@H](O)[C@H](O)[C@H]2O)C1(O)/C=C/C(C)=C/C(=O)O (some centres not stated),outcome,[1],inactive
same,outcome,[2],inactive
same,max response,[3],-0.434%
CC1CCC2C(C(=O)O)=CC3C(O)C(C)(C)CC123 (configuration not stated),max response,[1],-11.2%
same,outcome,[2],inactive
same,outcome,[3],inactive
C[C@@H]1O[C@@H](O[C@H]2[C@H](O[C@H]3[C@H](O[C@H]4CC[C@@]5(CO)C(CC[C@]6(C)C5CC=C5C7CC(C)(C)C[C@@H](O)[C@]7(C)CC[C@]56C)C4(C)C)O[C@H](C(=O)O)[C@@H](O)[C@@H]3O)OC[C@@H](O)[C@@H]2O)[C@H](O)[C@H](O)[C@H]1O (some centres not stated),outcome,[1],inactive
same,outcome,[2],inactive
same,max response,[3],4.17%
